“And” between values parts separate entries of the source, which are not always exact repeats. Equal values may be shown once. Records with an inconclusive call do not appear. The source made the active and inactive calls. How the source made its calls: active means hit-call score of the fitted dose curve at least 0.9, where 1 is the maximum; inconclusive means response in the unintended direction; inactive means score below 0.9.
Experiments:
[1] = molecular target: zebrafish Thyroid Hormone Receptor beta (TRb), thrb (gene 30607) (UniProt Q9PVE4); experiment: ATG_zfTRb_XSP1: Attagene TRANS-FACTORIAL Multi-Species (XSP1) HepG2 Assay for zebrafish Thyroid Hormone Receptor beta (TRb) (AID 2283809)
Sequence of zebrafish Thyroid Hormone Receptor beta (TRb), thrb (gene 30607) (Q9PVE4 whole entry, looked up, the tested form may be a part): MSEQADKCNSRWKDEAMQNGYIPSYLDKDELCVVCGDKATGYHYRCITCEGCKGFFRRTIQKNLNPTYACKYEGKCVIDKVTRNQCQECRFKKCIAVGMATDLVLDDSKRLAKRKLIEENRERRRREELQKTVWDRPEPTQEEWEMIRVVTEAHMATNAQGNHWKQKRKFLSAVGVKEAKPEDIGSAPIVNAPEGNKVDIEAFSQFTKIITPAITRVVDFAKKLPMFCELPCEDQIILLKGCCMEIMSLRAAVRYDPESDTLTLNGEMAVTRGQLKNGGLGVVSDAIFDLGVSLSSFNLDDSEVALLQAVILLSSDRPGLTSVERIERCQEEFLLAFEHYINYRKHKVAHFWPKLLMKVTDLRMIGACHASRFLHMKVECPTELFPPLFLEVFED
How it was run: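 HepG2 cells transiently transfected with multiplexed GAL4-UAS reporter units expressing chimeric zebrafish TRb–Gal4. Dosed 24 h with 3 nM 6-alpha-fluorotestosterone present; reporter mRNA measured by RT-PCR, HpaI digestion and capillary electrophoresis; gain of signal versus DMSO.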

[2] = ATG_XTT_Cytotoxicity_XSP1: Cytotoxicity Assessment in the Attagene TRANS-FACTORIAL Multi-Species (XSP1) HepG2 Assay (AID 2283810)
How it was run: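 XTT viability readout taken at 24 hours post-dosing in HepG2 liver cells co-treated with 3 nM 6-alpha-fluorotestosterone. Signal loss relative to DMSO controls reflects cytotoxicity.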

[3] = ATG_M_06_XSP2: Attagene TRANS-FACTORIAL Multi-Species (XSP2) HepG2 Assay for M06 Transcription Factor (Internal Marker) (AID 2283811);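 further: hits are increases in signal above the DMSO baseline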
How it was run: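 HepG2 cells transiently transfected with GAL4-UAS multi-reporter constructs, dosed 24 h with 3 nM 6-alpha-fluorotestosterone plus 1.5 nM norgestrel present to stimulate androgen receptor. Reporter mRNA quantified by RT-PCR, 6-FAM labelling, HpaI digestion and capillary electrophoresis; gain-of-signal fitted versus DMSO baseline.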

[4] = test system: turtle Estrogen Receptor (ERa), gene 101933533; experiment: ATG_trERa_XSP2: Attagene TRANS-FACTORIAL Multi-Species (XSP2) HepG2 Assay for turtle Estrogen Receptor (ERa) (AID 2283812);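 further: human HepG2 liver cells transiently expressing turtle ERa-Gal4 chimeric receptor; actives raise reporter signal above DMSO so AC50 reflects agonist activity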
How it was run: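 HepG2 cells transiently transfected with GAL4-UAS reporter units expressing turtle ERa-Gal4 chimera. Reporter mRNA measured after 24 h dosing by RT-PCR, fluorescent labelling and capillary electrophoresis; gain of signal fitted versus DMSO.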

[5] = test system: turtle Androgen Receptor (AR), gene 101947425; experiment: ATG_trAR_XSP2: Attagene TRANS-FACTORIAL Multi-Species (XSP2) HepG2 Assay for turtle Androgen Receptor (AR) (AID 2283815);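 further: potency for gain of reporter signal meaning activation above DMSO baseline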
How it was run: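 HepG2 cells transiently transfected with GAL4-UAS reporter units for chimeric NR-Gal4 receptors; 24 h dosing in presence of 3 nM 6-alpha-fluorotestosterone and 1.5 nM norgestrel. Reporter mRNA by RT-PCR and capillary electrophoresis, gain of signal versus DMSO.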

[6] = molecular target: zebrafish Estrogen Receptor (ER1), esr1 (gene 259252) (UniProt P57717); experiment: ATG_zfER1_XSP2: Attagene TRANS-FACTORIAL Multi-Species (XSP2) HepG2 Assay for zebrafish Estrogen Receptor (ER1) (AID 2283816)
Sequence of zebrafish Estrogen Receptor (ER1), esr1 (gene 259252) (P57717 whole entry, looked up, the tested form may be a part): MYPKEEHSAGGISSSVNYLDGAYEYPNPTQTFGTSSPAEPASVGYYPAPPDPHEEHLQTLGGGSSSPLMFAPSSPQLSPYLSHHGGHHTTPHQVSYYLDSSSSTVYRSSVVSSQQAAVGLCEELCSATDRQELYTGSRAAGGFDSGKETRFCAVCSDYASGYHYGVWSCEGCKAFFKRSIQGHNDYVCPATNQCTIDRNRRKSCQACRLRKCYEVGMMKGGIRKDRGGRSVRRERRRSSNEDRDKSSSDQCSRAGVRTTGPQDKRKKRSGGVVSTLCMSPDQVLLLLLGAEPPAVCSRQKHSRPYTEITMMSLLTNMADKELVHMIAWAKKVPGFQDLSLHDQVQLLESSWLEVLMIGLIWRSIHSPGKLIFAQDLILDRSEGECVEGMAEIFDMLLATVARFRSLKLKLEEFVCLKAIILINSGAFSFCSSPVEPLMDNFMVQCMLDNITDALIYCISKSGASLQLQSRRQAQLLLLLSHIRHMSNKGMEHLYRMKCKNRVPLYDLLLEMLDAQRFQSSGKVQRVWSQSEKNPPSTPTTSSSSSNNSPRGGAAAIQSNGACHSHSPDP
How it was run: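 HepG2 cells transiently transfected with a GAL4-UAS reporter and a chimeric zebrafish ER1-Gal4 construct, dosed 24 h. Reporter mRNA quantified by RT-PCR, labelling, HpaI digestion and capillary electrophoresis, relative to DMSO.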

[7] = molecular target: chicken Estrogen Receptor (ERa), ESR1 (gene 396099) (UniProt P06212); experiment: ATG_chERa_XSP2: Attagene TRANS-FACTORIAL Multi-Species (XSP2) HepG2 Assay for chicken Estrogen Receptor (ERa) (AID 2283817);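 further: actives raise reporter signal above DMSO so AC50 reflects ER activation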
Sequence of chicken Estrogen Receptor (ERa), ESR1 (gene 396099) (P06212 whole entry, looked up, the tested form may be a part): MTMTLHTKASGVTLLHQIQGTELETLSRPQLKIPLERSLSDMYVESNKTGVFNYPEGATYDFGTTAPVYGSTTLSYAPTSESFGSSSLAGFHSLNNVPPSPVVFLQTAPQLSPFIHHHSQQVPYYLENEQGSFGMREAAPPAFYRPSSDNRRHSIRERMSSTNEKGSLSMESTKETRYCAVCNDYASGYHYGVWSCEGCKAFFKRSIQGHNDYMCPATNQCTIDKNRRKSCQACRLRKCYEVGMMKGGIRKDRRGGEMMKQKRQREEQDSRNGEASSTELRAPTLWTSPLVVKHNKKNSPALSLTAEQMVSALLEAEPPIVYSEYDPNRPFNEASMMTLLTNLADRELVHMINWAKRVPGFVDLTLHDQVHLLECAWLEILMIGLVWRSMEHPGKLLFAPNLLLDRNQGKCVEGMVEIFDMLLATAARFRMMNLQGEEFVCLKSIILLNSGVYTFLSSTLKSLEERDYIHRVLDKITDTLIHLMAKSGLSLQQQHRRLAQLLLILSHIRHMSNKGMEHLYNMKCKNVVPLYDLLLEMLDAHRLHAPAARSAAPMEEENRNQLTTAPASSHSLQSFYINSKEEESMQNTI
How it was run: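 HepG2 cells transiently transfected with multiplexed GAL4-UAS reporter units expressing chimeric chicken ERa-Gal4; 24 h compound exposure. Reporter mRNA measured by RT-PCR with 6-FAM labelling, HpaI digestion and capillary electrophoresis; gain-of-signal fitted versus DMSO.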

[8] = test system: zebrafish Estrogen Receptor (ER2a), gene 317734; experiment: ATG_zfER2a_XSP2: Attagene TRANS-FACTORIAL Multi-Species (XSP2) HepG2 Assay for zebrafish Estrogen Receptor (ER2a) (AID 2283818);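 further: hits raise reporter mRNA so AC50 reflects activation of zebrafish ER2a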
How it was run: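 HepG2 cells transiently transfected with GAL4-UAS reporter units and chimeric zebrafish ER2a-Gal4, exposed 24 h; medium contains 3 nM 6-alpha-fluorotestosterone and 1.5 nM norgestrel. Reporter mRNA quantified by RT-PCR, HpaI digestion, capillary electrophoresis; gain versus DMSO.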

[9] = test system: chicken Androgen Receptor (AR), gene 422165; experiment: ATG_chAR_XSP2: Attagene TRANS-FACTORIAL Multi-Species (XSP2) HepG2 Assay for chicken Androgen Receptor (AR) (AID 2283819);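 further: hits raise reporter mRNA above DMSO so potency is for activation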
How it was run: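 HepG2 cells transiently transfected with chicken AR–GAL4 chimeric reporter constructs, stimulated with 3 nM 6-alpha-fluorotestosterone plus 1.5 nM norgestrel, dosed 24 h. Reporter mRNA quantified by RT-PCR and capillary electrophoresis; gain of signal fitted versus DMSO.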

[10] = test system: frog Estrogen Receptor (ER), gene 398734; experiment: ATG_frER1_XSP2: Attagene TRANS-FACTORIAL Multi-Species (XSP2) HepG2 Assay for frog Estrogen Receptor (ER) (AID 2283821);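 further: hits raise reporter mRNA above DMSO baseline so potency means agonist or activator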
How it was run: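 HepG2, transient MRTU transfection, chimeric NR-GAL4/UAS reporters; 24 h compound exposure, 24-well. Readout: reporter mRNA via RT-PCR + capillary electrophoresis, fluorescence. Positive fit vs DMSO baseline.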

[11] = test system: zebrafish Estrogen Receptor (ER2b), gene 317733; experiment: ATG_zfER2b_XSP2: Attagene TRANS-FACTORIAL Multi-Species (XSP2) HepG2 Assay for zebrafish Estrogen Receptor (ER2b) (AID 2283823);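 further: fitted upward as reporter gain over DMSO so potency reflects activation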
How it was run: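 Transfect HepG2 with GAL4-UAS reporter constructs; dose chemicals, 24 h; isolate RNA, RT-PCR, FAM-label, HpaI digest; capillary electrophoresis. Gain-of-signal vs DMSO.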

[12] = test system: frog Androgen Receptor (AR), gene 399456; experiment: ATG_frAR_XSP2: Attagene TRANS-FACTORIAL Multi-Species (XSP2) HepG2 Assay for frog Androgen Receptor (AR) (AID 2283824);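 further: actives raise reporter signal above DMSO so AC50 reflects agonist-like induction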
How it was run: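 HepG2 cells transiently transfected with GAL4-UAS reporter units and frog (Xenopus laevis) AR-Gal4 chimera; reporter mRNA measured 24 h after dosing by RT-PCR and capillary electrophoresis. Gain of signal fitted relative to DMSO baseline.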

[13] = test system: zebrafish Androgen Receptor (AR), gene 100005148; experiment: ATG_zfAR_XSP2: Attagene TRANS-FACTORIAL Multi-Species (XSP2) HepG2 Assay for zebrafish Androgen Receptor (AR) (AID 2283825);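 further: hits raise reporter mRNA above DMSO so AC50 reflects agonist-type gain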
How it was run: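 Zebrafish AR–GAL4 chimera transiently expressed with GAL4-UAS reporter in HepG2 cells, co-stimulated with 3 nM 6-alpha-fluorotestosterone and 1.5 nM norgestrel; 24 h dosing, reporter mRNA read by RT-PCR/capillary electrophoresis versus DMSO.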

[14] = molecular target: Estrogen receptor (Homo sapiens) (UniProt P03372); experiment: ATG_hERa_XSP2: Attagene TRANS-FACTORIAL Multi-Species (XSP2) HepG2 Assay for human Estrogen Receptor (ERa) (AID 2283827)
Sequence of Estrogen receptor (Homo sapiens) (P03372 whole entry, looked up, the tested form may be a part): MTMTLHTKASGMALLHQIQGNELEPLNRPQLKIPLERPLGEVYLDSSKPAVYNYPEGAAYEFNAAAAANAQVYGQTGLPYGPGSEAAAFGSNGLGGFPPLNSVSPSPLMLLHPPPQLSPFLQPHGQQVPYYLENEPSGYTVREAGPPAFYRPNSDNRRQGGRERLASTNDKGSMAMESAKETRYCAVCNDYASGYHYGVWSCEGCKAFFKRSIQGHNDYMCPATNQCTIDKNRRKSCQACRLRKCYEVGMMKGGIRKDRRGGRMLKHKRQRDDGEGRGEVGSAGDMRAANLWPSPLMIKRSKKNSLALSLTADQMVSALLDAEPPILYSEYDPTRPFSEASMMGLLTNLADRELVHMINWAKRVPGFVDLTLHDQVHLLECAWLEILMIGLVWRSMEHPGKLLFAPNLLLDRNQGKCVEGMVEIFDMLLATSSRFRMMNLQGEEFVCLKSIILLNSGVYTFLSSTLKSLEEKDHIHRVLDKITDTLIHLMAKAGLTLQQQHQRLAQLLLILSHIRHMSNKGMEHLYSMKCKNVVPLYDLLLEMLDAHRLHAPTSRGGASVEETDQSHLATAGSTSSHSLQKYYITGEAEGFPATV
How it was run: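 HepG2 cells transiently transfected with multiplexed GAL4-UAS reporters driven by chimeric receptor-Gal4 proteins, dosed 24 h with 3 nM 6-alpha-fluorotestosterone and 1.5 nM norgestrel present. Reporter mRNA by RT-PCR and capillary electrophoresis; gain-of-signal fit versus DMSO.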

[15] = test system: frog Estrogen Receptor (ER2), gene 100174814; experiment: ATG_frER2_XSP2: Attagene TRANS-FACTORIAL Multi-Species (XSP2) HepG2 Assay for frog Estrogen Receptor (ER2) (AID 2283828)
How it was run: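 Human liver HepG2, transient MRTU transfection (TRANS format, exogenous NR–Gal4). 24 h cpd exposure. Total RNA → RT → PCR → FAM label → HpaI cut → CE. Positive direction vs DMSO.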

[16] = molecular target: GAL4 Transcription Factor (Internal Marker), GAL4 (gene 855828) (UniProt P04386); experiment: ATG_GAL4_XSP2: Attagene TRANS-FACTORIAL Multi-Species (XSP2) HepG2 Assay for GAL4 Transcription Factor (Internal Marker) (AID 2283814);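 further: GAL4 reporter mRNA background control in MRTU transfected cells not a receptor target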
Sequence of GAL4 Transcription Factor (Internal Marker), GAL4 (gene 855828) (P04386 whole entry, looked up, the tested form may be a part): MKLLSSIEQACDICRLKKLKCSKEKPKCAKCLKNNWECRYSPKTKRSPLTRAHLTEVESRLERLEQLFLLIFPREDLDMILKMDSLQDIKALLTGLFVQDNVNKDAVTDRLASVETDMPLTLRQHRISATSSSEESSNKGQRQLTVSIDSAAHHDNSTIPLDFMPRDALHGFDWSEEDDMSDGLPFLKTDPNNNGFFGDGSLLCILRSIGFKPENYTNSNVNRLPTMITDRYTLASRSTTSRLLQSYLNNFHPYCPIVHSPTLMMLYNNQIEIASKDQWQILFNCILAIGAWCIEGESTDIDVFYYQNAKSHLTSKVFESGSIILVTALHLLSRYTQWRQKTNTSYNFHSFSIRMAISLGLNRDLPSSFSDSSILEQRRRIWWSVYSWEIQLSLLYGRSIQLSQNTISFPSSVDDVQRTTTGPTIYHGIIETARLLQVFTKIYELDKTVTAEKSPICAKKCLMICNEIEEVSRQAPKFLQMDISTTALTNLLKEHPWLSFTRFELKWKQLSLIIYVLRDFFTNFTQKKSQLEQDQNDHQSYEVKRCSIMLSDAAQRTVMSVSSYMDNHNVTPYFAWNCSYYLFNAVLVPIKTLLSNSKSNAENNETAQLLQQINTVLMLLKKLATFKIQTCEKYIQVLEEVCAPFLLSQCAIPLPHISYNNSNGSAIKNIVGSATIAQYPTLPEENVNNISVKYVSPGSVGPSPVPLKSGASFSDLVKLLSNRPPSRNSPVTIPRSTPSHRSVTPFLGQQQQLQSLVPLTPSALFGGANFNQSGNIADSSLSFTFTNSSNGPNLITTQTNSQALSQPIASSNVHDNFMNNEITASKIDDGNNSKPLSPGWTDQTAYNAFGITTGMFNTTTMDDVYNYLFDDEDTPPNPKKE
How it was run: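 HepG2 cells transiently transfected with GAL4-UAS reporter units, stimulated with 3 nM 6-alpha-fluorotestosterone plus 1.5 nM norgestrel, dosed 24 h. Reporter mRNA by RT-PCR/capillary electrophoresis; gain-of-signal fit versus DMSO, background control.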

[17] = ATG_M_19_XSP2: Attagene TRANS-FACTORIAL Multi-Species (XSP2) HepG2 Assay for M32 Transcription Factor (Internal Marker) (AID 2283822)
How it was run: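 Internal background marker in a multi-species nuclear receptor TRANS panel: transfected HepG2 cells exposed 24 h, with 3 nM 6-alpha-fluorotestosterone and 1.5 nM norgestrel present. Readout is RT-PCR of reporter transcripts resolved by capillary electrophoresis, gain-of-signal versus DMSO.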

[18] = molecular target: Estrogen receptor beta (Homo sapiens) (UniProt Q92731); experiment: ATG_hERb_XSP2: Attagene TRANS-FACTORIAL Multi-Species (XSP2) HepG2 Assay for human Estrogen Receptor (ERb) (AID 2283813);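 further: actives raise reporter mRNA above DMSO so AC50 reflects agonist induction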
Sequence of Estrogen receptor beta (Homo sapiens) (Q92731 whole entry, looked up, the tested form may be a part): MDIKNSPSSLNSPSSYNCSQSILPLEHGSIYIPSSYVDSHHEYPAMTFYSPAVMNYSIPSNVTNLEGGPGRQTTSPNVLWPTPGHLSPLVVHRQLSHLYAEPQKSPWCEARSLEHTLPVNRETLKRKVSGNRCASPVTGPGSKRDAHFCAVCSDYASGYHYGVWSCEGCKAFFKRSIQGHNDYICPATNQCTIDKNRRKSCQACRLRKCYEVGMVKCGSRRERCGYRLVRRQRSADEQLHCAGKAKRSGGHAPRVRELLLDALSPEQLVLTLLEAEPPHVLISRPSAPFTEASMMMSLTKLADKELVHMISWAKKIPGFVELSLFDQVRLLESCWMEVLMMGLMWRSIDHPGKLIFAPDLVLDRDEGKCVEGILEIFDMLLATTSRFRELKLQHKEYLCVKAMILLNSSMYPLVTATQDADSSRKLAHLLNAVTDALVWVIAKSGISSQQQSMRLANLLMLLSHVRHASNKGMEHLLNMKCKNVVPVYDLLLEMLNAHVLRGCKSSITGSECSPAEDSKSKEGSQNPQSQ
How it was run: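 HepG2 cells transiently transfected with GAL4-UAS reporter units and chimeric human ERb-Gal4, 24 h exposure. Reporter mRNA quantified by RT-PCR with FAM labelling, HpaI digestion and capillary electrophoresis; gain of signal versus DMSO.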

[19] = ATG_M_32_XSP2: Attagene TRANS-FACTORIAL Multi-Species (XSP2) HepG2 Assay for M19 Transcription Factor (Internal Marker) (AID 2283826)
How it was run: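 Read-out: fluorescent reporter mRNA fragments resolved by capillary electrophoresis after RT-PCR, gain-of-signal versus DMSO baseline. Cells were human HepG2 carrying transfected multi-reporter units, exposed 24 h. Medium contained 3 nM 6-alpha-fluorotestosterone plus 1.5 nM norgestrel.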

Measured: AC50

C[C@]12CCC(=O)C=C1CC[C@@H]1[C@@H]2CC[C@@]2(C)[C@H]1CC[C@]2(C)O
active: [4] 2.1 nM | [5] 3.41 nM | [6] 51.6 nM | [7] 2.03 nM | [8] 2.5 nM | [9] 0.725 nM | [10] 2.25 nM | [11] 8.34 nM | [12] 7.39 nM | [13] 2.51 nM | [14] 0.744 nM | [15] 11.6 nM
inactive: [1] | [2] | [3]

Cc1cc(-c2ccc(N)c(C)c2)ccc1N
inactive: [16] | [10] | [17]
active: [4] 6.32 µM and 13.2 µM | [6] 65.7 µM and 100 µM and 81.1 µM | [7] 7.48 µM and 27.1 µM and 17.7 µM | [8] 4.47 µM and 11 µM and 6.8 µM | [11] 34.9 µM and 61.3 µM and 39.7 µM | [14] 3.66 µM and 9.97 µM and 9.48 µM | [15] 22.1 µM and 10.6 µM

CC(C)(O)C(=O)Nc1ccc([N+](=O)[O-])c(C(F)(F)F)c1
active: [1] 50000 nM | [11] 36100 nM | [14] 100000 nM
not listed: [5] | [9] | [12] | [13] | [17]
inactive: all other assays above

— PubChem BioAssay (EPA / NIEHS)
